Holding throughout (assay): NCI-60 one-dose screen, 48 h (100 = growth as untreated, 0 = no growth, -100 = all killed)
The test system of one experiment is NCI-H23 lung. Particulars: 10 µM unless noted.
The subject of another experiment is NCI-H226 lung. The conditions noted are these: 10 µM unless noted.
The next experiment has as its system NCI-H322M lung. Particulars: 10 µM unless noted.
A further experiment has as its system HOP-62 NSCLC. Particulars: 10 µM unless noted.
For a further experiment, the system named is NCI-H460 lung. Particulars: 10 µM unless noted.
For the next experiment, the system named is HOP-92 NSCLC. Particulars: 10 µM unless noted.
In another experiment the test system is NCI-H522 lung. Particulars: 10 µM unless noted.
In a further experiment the test system is A549/ATCC NSCLC. The conditions noted are these: 10 µM unless noted.
The subject of another experiment is 786-0 renal. Particulars: 10 µM unless noted.
Another experiment concerns COLO 205 colon. Particulars: 10 µM unless noted.
A further experiment relates to DU-145 prostate. The conditions noted are these: 10 µM unless noted.
A further experiment concerns K-562 leukemia. The conditions noted are these: 10 µM unless noted.
The test system of a further experiment is MALME-3M melanoma. Particulars: 10 µM unless noted.
Another experiment relates to MDA-MB-231 breast. The conditions noted are these: 10 µM unless noted.
A further experiment relates to RXF 393 renal. Particulars: 10 µM unless noted.
The next experiment concerns SF-268 CNS. Particulars: 10 µM unless noted.
The next experiment concerns SF-295 CNS. Particulars: 10 µM unless noted.
The test system of the next experiment is SF-539 CNS. The conditions noted are these: 10 µM unless noted.
A further experiment has as its system UACC-257 melanoma. The conditions noted are these: 10 µM.
For the next experiment, the system named is M14 melanoma. Particulars: 10 µM unless noted.

The values that follow come from PubChem BioAssay (NCI).

Compounds without any hit were thinned out: in the full panel of roughly 83,000, 20% have a hit.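 Values shown are percent growth following 48 h exposure of cells in 96-well plates to a single concentration of compound; below 10 was considered active.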 A number with no mark means an inactive call. Calls of active or inactive are those of the source.

Consider `Oc1ccc(CSc2nnc(-c3ccncc3)n2-c2ccccc2)c2cccnc12`, for which the growth is 22.4% in the experiment with NCI-H23 lung; 50.8% in the experiment with NCI-H226 lung; 34% with NCI-H322M lung; 17% with HOP-62 NSCLC; 5.96% (active) with NCI-H460 lung; -7.79% (active) in the experiment with HOP-92 NSCLC. For the same compound, the growth is 3.95% (active) in the experiment on NCI-H522 lung; 25.5% with A549/ATCC NSCLC; 29.1% in the experiment on 786-0 renal; 102% in the experiment on COLO 205 colon; 28.2% in the experiment with DU-145 prostate; 18.4% with K-562 leukemia. The growth with MALME-3M melanoma is 31.8%; in the experiment with MDA-MB-231 breast, 30.7%; in the experiment with RXF 393 renal, 23.6%; with SF-268 CNS, 23.1%; in the experiment on SF-295 CNS, 4.58% (active); in the experiment on SF-539 CNS, 21.1%. Besides, the growth is 10.7% in the experiment with UACC-257 melanoma and 23.1% in the experiment with M14 melanoma.
In the case of `Cc1ccccc1NC1CC(=O)N(c2ccc(Cl)cc2Cl)C1=O` (stereo not given), the growth was 102% with NCI-H23 lung; 108% in the experiment with NCI-H226 lung; 99% in the experiment with NCI-H322M lung; 103% with HOP-62 NSCLC; 104% with NCI-H460 lung; 78% with HOP-92 NSCLC. Also, the growth in the experiment with NCI-H522 lung is 95.7%; in the experiment with A549/ATCC NSCLC, 99.8%; in the experiment on 786-0 renal, 94.2%; in the experiment on COLO 205 colon, 120%; in the experiment on DU-145 prostate it was 103%; in the experiment with K-562 leukemia, 107%. Moreover, the growth in the experiment with MALME-3M melanoma is 98.9%; in the experiment with MDA-MB-231 breast, 104%; with RXF 393 renal, 112%; in the experiment on SF-268 CNS, 99.4%; with SF-295 CNS it was 102%; in the experiment on SF-539 CNS, 93.1%. For the same compound, the figures for the growth with UACC-257 melanoma and in the experiment on M14 melanoma were 98.5% and 102%, respectively.
On to `COc1ccc(N2CCN(C(=O)CSc3ccc(-c4nc5cc(C)c(C)cc5[nH]4)cn3)CC2)cc1`, for which the growth was 54.5% in the experiment on NCI-H23 lung; 66.8% in the experiment on NCI-H226 lung; 76.6% in the experiment with NCI-H322M lung; 84.9% with HOP-62 NSCLC; 89.9% in the experiment with NCI-H460 lung; 85% in the experiment on HOP-92 NSCLC. Also, the growth is 36% in the experiment on NCI-H522 lung; 77.3% with A549/ATCC NSCLC; 102% in the experiment with 786-0 renal; 60.2% in the experiment with COLO 205 colon; 93.1% in the experiment on DU-145 prostate; 35.3% in the experiment on K-562 leukemia. For the same compound, the growth was 69.9% in the experiment with MALME-3M melanoma; 85.6% in the experiment with MDA-MB-231 breast; 93.6% with RXF 393 renal; 99.3% with SF-268 CNS; 50.2% in the experiment on SF-295 CNS; 84% in the experiment on SF-539 CNS. For the same compound, the results for the growth in the experiment with UACC-257 melanoma and in the experiment on M14 melanoma were 52.1% and 53.9%, respectively.
For the compound `CCOC(=O)c1c(NC(=O)c2ccc(C(C)(C)C)cc2)sc2cc(OCCN3CCCCC3)ccc12`, the growth in the experiment on NCI-H23 lung was 88.6%; with NCI-H226 lung it was 101%; in the experiment on NCI-H322M lung it was 83.1%; in the experiment with HOP-62 NSCLC, 91.1%; in the experiment with NCI-H460 lung, 13.9%; with HOP-92 NSCLC, 66.1%. Also, the growth is 96.8% in the experiment with NCI-H522 lung; 77% with A549/ATCC NSCLC; 75.5% with 786-0 renal; 25.6% in the experiment on COLO 205 colon; 71.5% in the experiment with DU-145 prostate; 16% in the experiment with K-562 leukemia. Further, the growth in the experiment on MALME-3M melanoma was 97%; in the experiment with MDA-MB-231 breast it was 70.1%; in the experiment with RXF 393 renal, 68.1%; in the experiment on SF-268 CNS it was 90.6%; in the experiment on SF-295 CNS it was 99.7%; with SF-539 CNS it was 82.1%. The growth in the experiment on UACC-257 melanoma is 100%; with M14 melanoma, 89.3%.
With `CCOC(=O)c1c(NCC(=O)Nc2ccc(Br)cc2)sc2c1CCCC2`, the growth with NCI-H23 lung was 26.3%; in the experiment on NCI-H226 lung, 40.7%; in the experiment with NCI-H322M lung, 85.6%; in the experiment on HOP-62 NSCLC it was 69.2%; in the experiment on NCI-H460 lung, 68.9%; in the experiment on HOP-92 NSCLC, 67.7%. Besides, the growth with NCI-H522 lung is -48.8% (active); in the experiment with A549/ATCC NSCLC, 73.2%; with 786-0 renal, 21.2%; in the experiment with COLO 205 colon, 33.3%; in the experiment with DU-145 prostate it was 66.7%; with K-562 leukemia, 10.8%. The growth in the experiment with MALME-3M melanoma is 21.7%; with MDA-MB-231 breast, 36.5%; in the experiment on RXF 393 renal, -50.1% (active); in the experiment with SF-268 CNS, 58.4%; in the experiment on SF-295 CNS, 39.1%; in the experiment with SF-539 CNS it was 12%. Also, the figures for the growth with UACC-257 melanoma and in the experiment on M14 melanoma were 76.2% and 46.3%, respectively.
In the case of `O=c1[nH]c(CNc2ccc(NCc3c(-c4ccccc4)no[n+]3[O-])cc2)nc2c1cnn2-c1ccccc1`, the growth in the experiment with NCI-H23 lung is 63.4%; in the experiment with NCI-H226 lung, 77.1%; in the experiment with NCI-H322M lung, 80.2%; in the experiment on HOP-62 NSCLC, 105%; in the experiment on NCI-H460 lung, 64.2%; in the experiment with HOP-92 NSCLC it was 85.4%. For the same compound, the growth in the experiment with NCI-H522 lung is 60.8%; in the experiment on A549/ATCC NSCLC it was 63.8%; in the experiment with 786-0 renal it was 86%; with COLO 205 colon, 101%; in the experiment with DU-145 prostate, 74.6%; in the experiment with K-562 leukemia it was 49.8%. Besides, the growth was 80% in the experiment on MALME-3M melanoma; 72.5% with MDA-MB-231 breast; 98.4% in the experiment on RXF 393 renal; 73.5% with SF-268 CNS; 71.8% with SF-295 CNS; 92.6% in the experiment on SF-539 CNS. The growth is 60.6% in the experiment on UACC-257 melanoma and 70.7% in the experiment on M14 melanoma.
Consider `COc1ccc(-c2nnc(SCc3ccc(O)c4ncccc34)n2-c2ccccc2)cc1`, for which the growth is 17.6% in the experiment with NCI-H23 lung; 30.1% in the experiment on NCI-H226 lung; 19.8% in the experiment on NCI-H322M lung; 19.9% in the experiment with HOP-62 NSCLC; 2.93% (active) in the experiment on NCI-H460 lung; -4.84% (active) in the experiment on HOP-92 NSCLC. Besides, the growth with NCI-H522 lung was 15.5%; with A549/ATCC NSCLC, 26.4%; with 786-0 renal it was 25.5%; in the experiment on COLO 205 colon, 68.6%; in the experiment with DU-145 prostate, 24.8%; in the experiment with K-562 leukemia, 13.3%. For the same compound, the growth in the experiment with MALME-3M melanoma was 10.6%; in the experiment with MDA-MB-231 breast, 30.9%; in the experiment with RXF 393 renal, 7.27% (active); in the experiment on SF-268 CNS, 18.1%; with SF-295 CNS, -1.96% (active); in the experiment on SF-539 CNS it was 4.55% (active). Besides, the growth in the experiment on UACC-257 melanoma was 13.6%; with M14 melanoma, -13.5% (active).
